PAFAH1B2 FP inh = inhibitors of human PAFAH1B2. recombinant PAFAH1B2, FP-rhodamine activity probe, fluorescence polarization. inhibition, % at 3.39 µM. AID 492953. 340,000 compounds, 1.2% hits. P68402;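 active means inhibition above the mean of all tested compounds plus 3 SD, cut at about 24% in these data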;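 further: 0% = enzyme with DMSO and 100% = wells lacking PAFAH1B2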
PAFAH1B3 FP inh = PAFAH1B3 (human) inhibition; 340,000 compounds, 0.28% hits; recombinant PAFAH1B3, FP-rhodamine probe, fluorescence polarization; inhibition, % at 3.39 µM; Q15102; AID 492972;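 active means inhibition above the screen-wide average of all tested compounds plus 3 SD, cut at about 25% in these data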;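 further: 0% = enzyme with DMSO only and 100% = wells lacking PAFAH1B3 protein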
pPAFAH FP inh = pPAFAH (human) enzyme inhibition; Q13093; recombinant pPAFAH, FP-rhodamine probe fluorescence polarization; inhibition, % at 3.39 µM; 330,000 compounds, 1.5% hits;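 active means inhibition above the mean inhibition across the screen plus 3 SD, cut at about 25% in these data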;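 further: inhibitors block binding of the rhodamine activity-based probe so polarization drops; 0% = enzyme with DMSO and 100% = wells lacking pPAFAH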
Target sequence (Q13093 whole entry, looked up): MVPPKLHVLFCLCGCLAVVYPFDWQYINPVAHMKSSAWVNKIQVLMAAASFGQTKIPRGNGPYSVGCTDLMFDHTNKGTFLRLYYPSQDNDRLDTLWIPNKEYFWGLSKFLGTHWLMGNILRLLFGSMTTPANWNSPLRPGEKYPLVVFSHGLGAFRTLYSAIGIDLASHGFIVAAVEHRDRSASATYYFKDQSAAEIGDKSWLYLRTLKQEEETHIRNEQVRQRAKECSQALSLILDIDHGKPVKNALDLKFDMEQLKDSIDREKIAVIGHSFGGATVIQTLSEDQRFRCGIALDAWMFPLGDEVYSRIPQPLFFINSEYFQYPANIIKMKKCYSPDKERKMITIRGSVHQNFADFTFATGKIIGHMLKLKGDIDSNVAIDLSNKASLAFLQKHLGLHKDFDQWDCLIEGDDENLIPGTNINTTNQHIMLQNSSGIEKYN
E coli Lon inh = inhibitors of E. coli Lon protease. P0A9M0. purified E. coli Lon protease, fluorescence polarization. inhibition, % at 7.94 µM. 360,000 compounds, 0.42% hits. AID 602123; in the data active means inhibition above about 13%, passing the limit was not always enough;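 further: 0% = enzyme with probe and DMSO and 100% = no enzyme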
Rin1-Abl PPI inh = blocks binding of human Rin1 to Abl; TR-FRET Rin1/Abl binding, biochemical; inhibition, % at 7.35 µM; 360,000 compounds, 0.4% hits; AID 588664; P00519+Q13671; in the data active means inhibition above about 5%, passing the limit was not always enough
PAFAH2 FP inh = inhibitors of human PAFAH2; 340,000 compounds, 0.99% hits; inhibition, % at 3.39 µM; recombinant PAFAH2, FP-rhodamine activity probe, fluorescence polarization; Q99487;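 active means inhibition above the mean over all tested compounds plus 3 SD, cut at about 30% in these data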;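 further: inhibitors block probe labeling of enzyme so polarization drops; 0% = enzyme with DMSO and 100% = wells lacking PAFAH2 protein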
PAFAH2 confirm = PAFAH2 (human) inhibition, confirmed. shares compounds with PAFAH2 FP inh. inhibition, % at 3.39 µM. recombinant PAFAH2, FP-rhodamine activity probe, fluorescence polarization. 2,300 compounds, 65% hits;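 active means mean inhibition over three repeats above a set limit taken from the earlier primary screen, cut at about 30% in these data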;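 further: inhibitor blocks binding of rhodamine activity probe so polarization falls; 0% = enzyme with DMSO and 100% = wells lacking PAFAH2 protein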
* hit, by the source's call; . = no result given. Hits are enriched below; roughly 3.1% of the tested compounds scored in any of these assays.

SMILES	PAFAH1B2 FP inh	PAFAH1B3 FP inh	pPAFAH FP inh	E coli Lon inh	Rin1-Abl PPI inh	PAFAH2 FP inh	PAFAH2 confirm
COc1ccccc1NC(=O)COc1ccc(C(=O)OCC(=O)NC(C)(C)C)cc1OC	0.5	5.3	7.1	1.3	-4.1	81.0*	82.6*
CC(=O)Nc1ccc(NC(=O)C(NC(=O)c2ccc(Cl)cc2)C(C)C)cc1 (configuration not stated)	.	.	.	11.9	-2.2	.	.
CCOC(=O)C1=CCN(S(=O)(=O)c2ccccc2C)C1c1cccc(C)c1 (configuration not stated)	.	.	.	-5.3	0.4	.	.
COc1ccccc1/C=C/C=N/NC(=O)c1cccs1	2.2	8.2	0.7	8.1	-2.0	6.6	.
Cc1nc2sc3c(c2c(=O)o1)CCC3	7.9	3.6	-6.8	1.3	-0.1	60.1*	50.2*
CCN(CC)S(=O)(=O)c1ccc(O)c(NC(=O)CN2CCc3ccccc3C2)c1	-1.1	-3.1	6.8	0.2	-1.8	55.7*	55.9*
Cc1cc(C)c(OCC(=O)Nc2ccccn2)c([N+](=O)[O-])c1	0.9	-1.0	1.4	-1.3	-0.5	32.8*	0.9
CCN(CC)c1ccc(C(=O)Nc2cccc(F)c2)cc1	2.5	0.8	15.3	2.8	0.7	37.6*	42.4*
CCOC(=O)C1CCN(S(=O)(=O)c2ccc3[nH]c(=O)c(=O)[nH]c3c2)CC1	5.7	0.2	8.7	-0.8	-0.4	0.9	.
O=C(CCNC(=O)c1ccccc1)OCC(=O)c1ccccc1	6.7	4.3	0.2	-6.6	0.1	32.8*	4.5
O=C(COC(=O)c1ccc(O)cc1)Nc1cccc(S(=O)(=O)N2CCCCC2)c1	-0.6	-5.8	6.2	-7.2	3.2	52.5*	55.3*
CCOC(=O)C1CC2=C(CCCC2=O)NC1=O (configuration not stated)	2.9	6.8	.	-4.9	-1.1	32.3*	21.6
O=C(c1cc(-c2ccccc2Cl)on1)N1CCN(C(=O)c2ccco2)CC1	4.8	2.4	8.8	-8.8	0.5	43.1*	35.3*
O=C(COC(=O)/C=C/c1ccccc1)Nc1ccc2c(c1)OCCO2	3.5	-6.6	7.8	-5.6	4.1	68.8*	55.7*
COc1ccccc1C(=O)NC(=O)COC(=O)C1CC1C (configuration not stated)	1.4	2.6	-8.5	-3.1	-6.7	3.0	.
CCOc1ccc(OCC)c(NC(=O)C2CCN(S(=O)(=O)c3ccc4c(c3)CC(C)N4C(C)=O)CC2)c1 (configuration not stated)	-0.6	1.0	-3.0	-2.2	0.0	5.2	.
CC(N)=Nc1ccc([N+](=O)[O-])cc1	2.5	2.6	1.8	-1.0	-3.7	-2.1	.
O=C(COC(=O)c1ccc(O)cc1)NC(c1ccccc1)c1ccccc1	10.1	1.1	16.5	-0.7	-2.4	46.0*	36.4*
N/C(Cc1cccc2ccccc12)=N\OC(=O)c1ccc2c(c1)OCO2	-0.6	1.2	4.1	-16.6	2.0	81.0*	78.2*
N#Cc1ncc(Cc2ccccc2)nc1C#N	-0.6	5.8	21.2	-13.1	4.0	9.7	.
O=C(COC(=O)C1CC2C=CC1C2)NCc1ccccc1Cl (configuration not stated)	8.3	1.6	16.4	-8.7	-3.6	45.5*	44.3*
Cc1ccc([N+](=O)[O-])cc1NC(=O)Nc1cccc(F)c1	-2.0	-2.9	.	-0.7	-0.9	-7.1	.
CN1CCC(C)(C(=O)Nc2ccc3c(c2)OCCO3)C1 (configuration not stated)	.	.	.	-3.0	-4.2	.	.
COc1ccc(C(=O)OCC(=O)Nc2ccc(F)cc2F)cc1OC	4.5	4.5	10.2	-12.4	0.4	76.2*	72.5*
CC(C)c1[nH]nc2c1C(C1C=CCCC1)C(C#N)=C(N)O2 (configuration not stated)	17.5	1.8	-2.0	9.7	-4.7	5.5	.
O=C1CSC(=S)N1N=Cc1c(O)ccc2ccccc12	5.5	16.0	.	-77.1	3.0	41.9*	34.5*
COc1ccc(NC(=O)COC(=O)CC2CCCCC2)cc1	-1.6	0.5	6.8	5.2	2.6	47.8*	42.4*
CCOC(=O)c1nc(Nc2cc(Cl)ccc2OC)c2ccccc2n1	1.7	3.5	-0.4	-2.5	-2.9	21.5	.

Screening results from PubChem BioAssay.
